40 compounds from PubChem BioAssay (EPA / NIEHS) can be followed below.

Calls of active or inactive are those of the source. Rule for the calls: active = hit-call score of the fitted dose curve at least 0.9, where 1 is the maximum; inactive = score below 0.9.

Read-out in the assay: JUN Transcription Factor, JUN (gene 3725)
In words: LTEA_HepaRG_JUN: Life Technologies and Expression Analysis (LTEA) Assay for JUN Transcription Factor using HepaRG (AID 2283513). Particulars: mRNA level, 48 h; actives raise or lower the signal. How it is done:
LTEA_HepaRG is a cell based, multiplexed-readout assay that uses HepaRG, a human liver cell line, with measurements taken at 48 hours after chemical dosing on a 96-well plate.LTEA_HepaRG_JUN is one of 102 assay component(s) measured in the LTEA HepaRG cell culture assay. It is a marker of Cell proliferation, survival, death.Data from the assay component LTEA_HepaRG_JUN was analyzed into 1 endpoint. This assay endpoint, LTEA_HepaRG_JUN, was analyzed with bidirectional fitting relative to DMSO as the negative control and baseline of activity. Using a type of inducible reporter, measures of mRNA induction for gain or loss-of-signal activity can be used to understand regulation of transcription factor activity. To generalize the intended target to other relatable targets, this assay endpoint is annotated to the dna binding intended target family, where the subfamily is basic leucine zipper.
A total of 1060 chemcials from the ToxCast library were tested in eight-point concentration-response experiments. Cell culture and cytotoxicity assays were conducted at Thermo Fisher Scientific's Custom Services facility (Madison, WI). A single lot of human HepaRG cells (Thermo Fisher Scientific, Frederick, MD) was used for the cell culture experiments. 96-well format collagen type I coated plates of human HepaRG cells were prepared using established methods. Briefly, cryopreserved HepaRG cells were thawed, plated at a density of approximately 100,000 cells/well in HepaRG Thaw, Plate, and General Purpose media (HPRG770, Thermo Fisher Scientific), and incubated for 48 hours. 0.5% DMSO was selected as vehicle control to balance the requisite need of DMSO in HepaRG cultures to maintain differentiation (for example, baseline metabolism, proportions of hepatocytes vs. cholangiocytes), while enabling further hepatic receptor pathway activation (for example, PXR and CAR) in response to chemical exposure. 48 hours after plating, the culture medium was replaced with HepaRG Serum-Free Incudtion Media. Cells were exposed to each test chemical in duplicate and maintained in CO2 incubators for another 48 hours. Chemical plates were thawed to room temperature and 200x concentrations of treatment groups were prepared. 8-point conentration-reponse curves were made with the highest exposure at 100 uM, followed by half-log dilutions, all in 0.5% DMSO. Each test plate contained variouse controls, induction positive controls (1mM phenobarbital), cytotoxicity positive controls ([…] aflatoxin B1), vehicle controls (0.5% DMSO), and total lysis controls (0.5% DMSO). Cell morphology images were taken using an Essen IncuCyte FLR automated microscope, with six 96-well plates imaged in about 24 minutes. Images were captured and exported and JPEG files. Spent culture media was transfered to black-well plates for the LDH assay, and remaining media was sorted at -80 C for later use. Cells were treated with RLT buffer and frozen until shipped for gene expression analysis. Total RNA was isolated from the cell suspension in 75 uL of Buffer RLT (Qiagen, Germantown, MD 20874) by Quintiles/Expression Analysis (Durham, NC) using a custom isolation procedure. Total RNA from each plate well was transferred to a preamplification plate. Fluidigm's 96.96 Dynamic ArrayTM (Fluidigm, Amsterdam, the Netherlands) technology was used for gene expression analyses by quantitative reverse transcription polymerase chain reaction (qRT-PCR, performed by Quintiles/Expression Analysis, Durham, NC)89. Standard TaqManTM Assays (Applied Biosystems/ThermoFisher Scientific, Foster City, CA) were used to assess the expression of 93 genes selected based on their selectivity and sensitivity to important hepatic receptors known to be modulated by environmental chemicals; importance in human hepatocyte functionality; and hepatotoxicity. […]
Take `C=CCCCCCCCCC(=O)O`: the outcome was inactive.
Regarding `CC(=O)OC[C@H]1O[C@@](COC(C)=O)(O[C@H]2O[C@H](COC(C)=O)[C@@H](OC(C)=O)[C@H](OC(C)=O)[C@H]2OC(C)=O)[C@@H](OC(C)=O)[C@@H]1OC(C)=O`, the compound was classed as inactive.
On to `CC(C)CCCCCCOC(=O)c1ccc(C(=O)OCCCCCCC(C)C)c(C(=O)OCCCCCCC(C)C)c1`, for which the call was inactive.
With `CC(O)CN(CCN(CC(C)O)CC(C)O)CC(C)O` (stereo not given), the call was inactive.
`O=C(O)CCN(C1(C(=O)NO)CCCC1)S(=O)(=O)c1ccc(Oc2ccc(F)cc2)cc1`: the result was inactive.
Regarding `COCCOc1cc2cc(C(=O)NC3CCN(C(C)C)CC3)n(CC(=O)Nc3ccc(Cl)cn3)c2cn1`, the call was inactive.
For `CN(C)c1ccc(N=NS(=O)(=O)O)cc1`, the outcome was inactive.
On to `CC[C@H]1CC[C@H](NCc2cc3c(cc2OC)[C@H]2C[C@H]2C(=O)N3C)[C@H](c2ccccc2)N1`, for which the call was inactive.
On to `O=C1OC(=O)C2C3C=CC(C3)C12` (stereo not given), for which the compound was classed as inactive.
Regarding `Clc1nc(Cl)c(Cl)c(Cl)c1Cl`, the outcome was inactive.
For `CC(=O)OCCC(C)C`, the compound was called inactive.
Still for that read-out and setting: the result for `CCCC(=O)OCC` reads “inactive”; that for `Cc1c(-c2cccnc2)c2ccccc2n1CCCCC(=O)O`, “inactive”; that for `CNCc1ccc(NC(=O)c2c[nH]c3c2C(=O)CCC3)cc1`, “inactive”.
Still for that read-out and setting: for `CN(C)c1ccc(Cc2ccc(N(C)C)cc2)cc1` the value was “inactive”; for `On1ccccc1=S`, “inactive”; for `CCn1nc(Cc2ccccc2)cc1C1CCN(C[C@H]2C[C@H](N(C)[C@@H](C(=O)O)C(C)C)C[C@@H]2c2cccc(F)c2)CC1`, “inactive”.
Regarding `CC(C)CCO`, the compound was classed as inactive.
The same measure, in the same setting: for `O=C(O)CC(O)C(=O)O` (stereo not given) the value was “inactive”; for `COC(=O)c1c(Cl)c(Cl)c(C(=O)OC)c(Cl)c1Cl`, “inactive”; for `O=C1CCCCCN1`, “inactive”.
Still for that read-out and setting: for `CCNc1ccccc1` the value was “inactive”; for `CCC(C)(C)C(=O)O[C@H]1C[C@@H](C)C=C2C=C[C@H](C)[C@H](CC[C@@H]3C[C@@H](O)CC(=O)O3)[C@H]21`, “inactive”.
Consider `CC1(C)C(=O)N(Br)C(=O)N1Br`, for which the compound was classed as inactive.
Consider `CC(C)=CCCC(C)CCO` (stereo not given), for which the call was inactive.
Take `CC(C)=CCC/C(C)=C/CO`: the call was inactive.
As to `O=C(NS(=O)(=O)/C=C/c1ccccc1)c1ccc(F)cc1Cl`, the compound was classed as inactive.
As to `C1=CCCC=CCCC=CCC1`, the call was inactive.
Still for that read-out and setting: for `CC(=O)c1ccc2c(c1)[C@H](NC(=O)c1ccc(F)cc1)[C@@H](O)C(C)(C)O2` the value was “inactive”; for `CCOC(=O)COc1ccc2c(c1)CC(NCC(O)c1cccc(Cl)c1)CC2` (stereo not given), “inactive”.
Usually AC50 stands for the concentration giving half of the maximal activity seen. As for `Cc1[nH]cnc1C[C@H]1CCc2c(C)c3ccccc3n2C1=O`, the AC50 is 44.5 µM (active).
Consider `Nc1nc2ncc(CNc3ccc(C(=O)N[C@@H](CCC(=O)O)C(=O)O)cc3)nc2c(=O)[nH]1`, for which the result was inactive.
On the same count and under the same terms, the result for `CCCCC(CC)COC(=O)c1ccc(C(=O)OCC(CC)CCCC)cc1` (stereo not given) reads “inactive”; that for `C[C@](N)(Cc1ccc(O)c(O)c1)C(=O)O`, “inactive”.
Regarding `C=CC(=C)CCC=C(C)C`, the outcome was inactive.
Still for that read-out and setting: the result for `COC(=O)CC(=O)OC` reads “inactive”.
Turning to `CCCCCCCCCCCCc1ccccc1`, the call was inactive.
Take `C1N2CN3CN1CN(C2)C3`: the call was inactive.
As for `O=C(CCCCCCCCc1cccnc1)N1CCC(C=C(c2ccccc2)c2ccccc2)CC1`, the AC50 is 28.5 µM (active).
The same measure, in the same setting: the result for `CCc1cc(SCc2sc(-c3ccc(C(F)(F)F)cc3)nc2CN2CCN(c3ccc(OC)cc3)CC2)ccc1OCC(=O)O` reads 88.8 µM (active).
